Source: PubChem BioAssay (several laboratories)
A selection: hits, their analogues and other compounds. The true share with any hit is near 4.2%.
NALP1 yeast inh: NALP1 inflammasome inhibitors in reconstituted yeast, colorimetric, S. cerevisiae, triplicate retest; S. cerevisiae NALP1/ASC/caspase-1 growth, X-gal OD620, 72 h; inhibition, % at 10 µM; actives 0.61% (n = 280,000); in the data active = inhibition mostly above about 24%, no sharp cut-off; inactive = mostly below about 32%
TIM10 inh: growth inhibitors of isogenic TIM10 control yeast, primary screen, counter-screen for tim10-1 yeast inhibitor project, luminescence, uHTS; S. cerevisiae TIM10 strain growth, BacTiter-Glo luminescence, 24 h; inhibition, % at 10 µM; actives 1.4% (n = 330,000);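 active = inhibition of 40% or more at the single tested concentration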;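 also: wild-type TIM10 isogenic control strain grown at permissive 25 °C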
PfHsp90 yeast 2: growth inhibition of PfHsp90-expressing yeast, primary screen, antimalarial PfHsp90 inhibitor project, S. cerevisiae, BacTiter-Glo luminescence, single point, set 2 | BacTiter-Glo ATP, 48 h; yeast lacking PDR1 and PDR3 efflux regulators | actives 0.32% (n = 310,000) | inhibition, % at 9.4 µM;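 active = every replicate shows inhibition above about 80%, whatever the replicate mean, limit read from the data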
NALP3 yeast inh: NALP3 inflammasome inhibitors in reconstituted yeast, primary screen, luminescence, uHTS; actives 0.39% (n = 330,000); Yeast reconstituted NLRP3/ASC/caspase-1, beta-gal luminescence, 24 h; inhibition, % at 10 µM; AID 2825, 2010;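 active = inhibition of 50% or more; inactive = inhibition below 50%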
tim10-1 inh: growth inhibitors of tim10-1 mutant yeast, primary screen, luminescence, uHTS | inhibition, % at 20 µM | S. cerevisiae tim10-1 ts strain growth, BacTiter-Glo, 24 h | actives 2.2% (n = 330,000) | AID 463190, 2010;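 active = inhibition of at least 40%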;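 also: mutant grown at 25 °C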
tim23-1 inh: growth inhibitors of tim23-1 mutant yeast, primary screen, luminescence, uHTS; S. cerevisiae tim23-1 growth, BacTiter-Glo luminescence, 24 h; inhibition, % at 20 µM; actives 1.3% (n = 330,000); AID 463212, 2010;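 active = growth inhibition of the mutant yeast at or above 50%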;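 also: temperature-sensitive mutant grown at 25 °C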
A number is an active result; i = inactive; nt = no result given.

SMILES	NALP1 yeast inh	TIM10 inh	PfHsp90 yeast 2	NALP3 yeast inh	tim10-1 inh	tim23-1 inh
CCn1c(Cc2ccccc2)nnc1SCC(=O)Nc1ccc(N)cc1	i	i	i	i	i	i
Cn1ccnc1SCC(=O)Nc1cc(F)ccc1F	i	i	i	i	i	i
O=c1c([N+](=O)[O-])c(N2CCCCC2)c2ccccc2n1-c1ccccc1	36	i	i	i	i	i
C(=C\c1nc(N2CCCC2)c2ccccc2n1)/c1ccccc1	64	i	i	i	i	i
O=C(Nc1ccc(O)cc1C(=O)O)c1cccs1	i	i	i	i	i	i
CCCc1cc(=O)oc2cc(OCc3ccc(C(=O)O)cc3)ccc12	i	i	109.3	i	i	i
CCc1cc2c(NCC(=O)O)ncnc2s1	39	i	i	i	i	i
COc1ccc(C(C)(C)C)cc1NC(=O)CCc1c(C)noc1C	nt	i	i	i	i	i
Cc1ccc(-c2cc(-c3ccc(F)cc3)c(C#N)c(N)n2)o1	i	i	120	i	i	i
COc1nc(OC)nc(Oc2ccc(Cl)cc2[N+](=O)[O-])n1	i	i	i	i	i	i
Cc1cc(C)c(C)c(S(=O)(=O)NC(C)C(=O)O)c1C (stereo not given)	nt	i	i	i	i	i
Fc1ccc(-c2csc(N3CCC(c4ccccc4)C3)n2)cc1 (stereo not given)	32	i	i	i	i	i
O=C(NCCCn1ccnc1)c1cc(-c2cccc(O)c2)on1	nt	i	i	i	i	i
COc1ccccc1-c1ccc(SCc2ccc(F)cc2)nn1	i	i	i	i	i	i
COc1ccc2[nH]c(=O)c(CN(C(=O)c3ccco3)C3CCCCC3)cc2c1	26.1	i	nt	i	i	i
Cc1cc(C)c2c(N=NN(C)C)[nH]nc2n1	i	i	104	i	i	i
O=C(Nc1ccc(-c2cc3ccccc3oc2=O)c(Cl)c1)c1cccnc1	33	i	i	i	i	i
COC(=O)c1ccccc1NC(=O)CSc1nc(N)cc(N)n1	32	i	i	i	i	i
O=S(=O)(NC1CCCCCC1)c1ccc(Br)s1	i	i	87.5	i	i	i
COc1cc(Nc2ncnc(N)n2)cc(OC)c1	nt	i	i	i	i	i
Cc1c(NCc2ccccc2O)c(=O)n(-c2ccccc2)n1C	38	i	i	i	i	i
Cc1nc(C)c(/C(O)=C/c2nc3ccccc3oc2=O)s1	61	i	i	i	i	i
O=C(Cc1ccc(Cl)cc1)Oc1cccc2cccnc12	78	nt	i	nt	nt	nt
CCN(C(=O)COC(=O)c1ccc(Br)o1)C1CCCCC1	i	i	i	i	i	i
CSCCC1COC(c2cccs2)=N1 (stereo not given)	i	i	i	i	i	i
SMILES	NALP1 yeast inh	TIM10 inh	PfHsp90 yeast 2	NALP3 yeast inh	tim10-1 inh	tim23-1 inh
Cc1c(Br)cccc1NC(=O)c1sccc1-n1cccc1	44	i	i	i	i	i
O=C(O)C1=C[C@@H](C2CCCCC2)C[C@@H](OCCCCO)O1	i	i	i	i	i	i
O=C(CCc1ccccc1)NC(c1cccs1)c1cc(Cl)c2cccnc2c1O (stereo not given)	i	nt	101	nt	nt	nt
Cc1c(CN2CCC(CO)(CCOc3ccccc3)CC2)c(=O)n(-c2ccccc2)n1C	26	i	i	i	i	i
COc1ccc(N2C(=O)CC(N3CCC(c4nc5ccccc5[nH]4)CC3)C2=O)cc1 (stereo not given)	i	i	i	i	i	i
CC(=O)NC(=S)Nc1cccc2ccc(C)nc12	nt	i	i	i	i	i
CN(CC(=O)Nc1ccc(Cl)cc1)C(=O)CNC(=O)Cc1cccc2ccccc12	nt	i	i	i	i	i
